In publication PMC4336329 (PLoS ONE, 2015):
About 14,000 (4.5%) of roughly 310,000 compounds showed an effect of 50% or more. The effect is printed as a negative number. The full list was thinned out, with strong results kept by preference.

Molecular target: human ether-à-go-go-related gene (hERG) potassium channel (human, UniProt Q12809)
Assay: primary screen, population patch clamp on CHO cells stably expressing hERG; higher = less effect of the substance
Experimental: Briefly, Chinese hamster ovary (CHO) cells stably expressing the hERG channel were dislodged from tissue culture flasks and dispensed into PPC plates. […] During the recording, background leak currents were estimated by a 100 ms step to -80 mV from an initial holding potential of -70 mV and subtracted from the subsequent current measurement. The campaign was conducted in two phases using slight differences in recording protocol. In the first phase, the initial voltage pulse used a 100 ms step to -30 mV from a holding potential of -70 mV, a 2 s conditioning step to +25 mV, and a 2 s test step to -30 mV. During the second phase of the screen, the potential during the conditioning step was raised to +45 mV. In both phases of the campaign, a secondary voltage pulse was applied using the same parameters as the second phase initial pulse. The initial and secondary pulses were applied in the absence of compound, and upon application of 1 μM and 10 μM test concentrations. […]
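Note: peak tail current of the secondary pulse compared with the same well before compound.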

Sequence of human ether-à-go-go-related gene (hERG) potassium channel (Q12809 whole entry, looked up): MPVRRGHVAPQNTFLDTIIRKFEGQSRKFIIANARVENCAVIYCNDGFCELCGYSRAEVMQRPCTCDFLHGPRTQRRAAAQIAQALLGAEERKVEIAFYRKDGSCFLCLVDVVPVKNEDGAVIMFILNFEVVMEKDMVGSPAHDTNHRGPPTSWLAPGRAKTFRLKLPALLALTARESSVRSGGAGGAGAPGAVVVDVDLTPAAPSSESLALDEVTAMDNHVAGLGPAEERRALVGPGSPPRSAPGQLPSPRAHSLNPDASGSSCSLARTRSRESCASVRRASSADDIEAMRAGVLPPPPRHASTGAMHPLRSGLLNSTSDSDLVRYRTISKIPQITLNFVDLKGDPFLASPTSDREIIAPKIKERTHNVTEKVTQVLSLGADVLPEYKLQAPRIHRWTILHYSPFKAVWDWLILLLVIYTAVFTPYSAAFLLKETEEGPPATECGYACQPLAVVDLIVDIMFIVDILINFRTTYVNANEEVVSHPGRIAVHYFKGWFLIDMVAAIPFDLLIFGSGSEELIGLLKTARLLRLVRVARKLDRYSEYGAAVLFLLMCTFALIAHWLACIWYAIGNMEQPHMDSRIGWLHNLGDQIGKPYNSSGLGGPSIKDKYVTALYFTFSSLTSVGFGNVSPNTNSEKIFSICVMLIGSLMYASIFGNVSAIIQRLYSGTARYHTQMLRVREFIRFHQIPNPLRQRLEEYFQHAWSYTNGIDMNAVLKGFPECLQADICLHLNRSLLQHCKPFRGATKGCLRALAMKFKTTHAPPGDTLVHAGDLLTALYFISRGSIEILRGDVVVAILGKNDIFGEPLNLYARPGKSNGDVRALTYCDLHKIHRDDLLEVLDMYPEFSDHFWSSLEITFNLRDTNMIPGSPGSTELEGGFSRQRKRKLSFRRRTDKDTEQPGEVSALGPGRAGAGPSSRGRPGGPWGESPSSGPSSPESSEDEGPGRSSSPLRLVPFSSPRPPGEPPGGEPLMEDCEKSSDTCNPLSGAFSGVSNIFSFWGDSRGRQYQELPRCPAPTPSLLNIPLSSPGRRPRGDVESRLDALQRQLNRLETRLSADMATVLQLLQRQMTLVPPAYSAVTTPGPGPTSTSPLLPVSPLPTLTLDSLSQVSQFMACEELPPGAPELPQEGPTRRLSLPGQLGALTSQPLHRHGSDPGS

Row | SMILES | hERG current change (%, negative = inhibition) at 10uM [%]
1 | CC(=O)O[C@@H]1C[C@H]2C(C)(C)C(=O)C=C[C@]2(C)[C@H]2CC[C@@]3(C)[C@H](c4ccoc4)OC(=O)[C@H]4O[C@]43[C@@]21C | -43.1
2 | N/C(=N\OC(=O)CCC1CCCCC1)c1cccc([N+](=O)[O-])c1 | -15.1
3 | CCc1ccc(OCC(=O)Nc2ccc(S(=O)(=O)N3CCCC3)cc2)c(Br)c1 | -4.25
4 | N#C/C(=C\c1ccc(N2CCOCC2)o1)C(=O)NCCc1ccccc1 | -57.9
5 | Cc1ccc2nc(N3CCC(C(=O)O)CC3)nc(-c3ccccc3)c2c1 | -1.95
6 | COc1ccc(N2CCN(CCNC(=O)CCN3C(=O)COc4ccccc43)CC2)cc1 | -47
7 | Cc1cccc(C)c1-n1c(C)cc(/C=N/NC(N)=S)c1C | 15.6
8 | COCCn1nnnc1C(c1ccc(OC)cc1OC)N1CCN(c2ccccc2F)CC1.Cl (stereo not shown) | -9.23
9 | CN(C)C(=O)C(Sc1ccc(S(=O)(=O)N2CCCC2)cn1)c1ccccc1 (stereo not shown) | -13.4
10 | CCC(c1nnnn1C(C)(C)C)N1CCN(Cc2ccccc2OC)CC1.Cl (stereo not shown) | -19.2
11 | COc1ccc(Nc2nc(-c3ccccc3)nc3ccccc23)c(OC)c1 | -1.67
12 | COc1ccc(OCCOCCN2CCN(C)CC2)cc1.O=C(O)C(=O)O | -6.29
13 | O=C(NCCCn1ccnc1)C(=O)Nc1ccccc1 | 11.8
14 | Cc1ccc(CN2CCN(C/C(Cl)=C/c3ccccc3)CC2CCO)o1 (stereo not shown) | -45.2
15 | O=C(NCc1cccc(Br)c1)c1cc(-c2ccccc2)nn1CC1CC(c2cccnc2)=NO1 (stereo not shown) | -62.8
16 | CCOC(=O)C1CCCN(C(=O)c2sc3nc(C)nc(N4CCOCC4)c3c2C)C1 (stereo not shown) | -3.42
17 | O=C(CCc1ccc(S(=O)(=O)N2CCCCC2)cc1)c1nnc(-c2ccccc2)o1 | -12.7
18 | CC(CN1CCN(Cc2ccccc2)CC1)c1ccccc1.O=C(O)C(=O)O (stereo not shown) | -14
19 | CCN(CC)CCN(C(=O)C1=COCCO1)c1nc2c(OC)ccc(OC)c2s1.Cl | -78.3
20 | CCOc1ccccc1NC(=O)c1ccccc1-c1nc(-c2ccccc2OC)no1 | -35.6
21 | CN(C)/C=C(\C#N)S(=O)(=O)c1ccccc1 | 9.4
22 | CN(CC(=O)Nc1ccc(Cl)c(C(F)(F)F)c1)C(=O)C1CCC1 | -14.8

Row | SMILES | hERG current change (%, negative = inhibition) at 10uM [%]
23 | CCCOC(=O)c1ccc(NC(=O)COC)cc1 | 1.07
24 | CCCn1nc2cc(C(=O)NC3CCCc4ccccc43)ccc2c1OCC (stereo not shown) | -8.93
25 | Cc1nc2ccc(S(=O)(=O)NCC(=O)NCCc3ccc(Cl)cc3)cc2s1 | 28.3
26 | CCCCCCN1CC(=O)N2[C@@H](Cc3c([nH]c4ccccc34)C2(C)C)C1=O | 13.9
27 | CCN(CC)S(=O)(=O)c1cccc(NC(=S)NC(=O)/C=C/c2ccc(S(=O)(=O)N3CCOCC3)cc2)c1 | -6.82
28 | O=C(c1cccc(F)c1)N1CCN(S(=O)(=O)c2ccccc2)CC1 | 0.349
29 | COc1ccc(-c2nn(-c3ccccc3)cc2CNC(C)Cn2cncn2)c(F)c1 (stereo not shown) | -13
30 | Cc1ccc(N/C(N)=N/c2nc(CSc3nnc(C)s3)cc(=O)[nH]2)c(C)c1 | -8.86
31 | S=c1[nH]nc(Nc2cccc3ccccc23)s1 | 16.3
32 | O=C(NC1CCCCCC1)c1cc2c(=O)n3ccccc3nc2s1 | 0.251
33 | Cc1cc(NC(=O)CN2CCN(C/C=C/c3ccccc3)CC2)c([N+](=O)[O-])cc1C | -12
34 | CC1CCCN(CCOc2ccc(Br)cc2)C1 (stereo not shown) | -51.3
35 | O=C1OC(c2ccc(Cl)cc2)=C/C1=C/c1cccnc1 | 23.3
36 | O=C(Nc1ccccc1F)C(=O)c1cn(CC(=O)N2CCCCC2)c2ccccc12 | 13.8
37 | CCOC(=O)C1CCCN(Cc2ccc(O)c(OC)c2)C1 (stereo not shown) | -6.59
38 | O=C(Cc1ccccc1)NCCS(=O)(=O)N1CCN(c2cccc(Cl)c2)CC1 | -82.8
39 | CCOC(=O)C1CCCN(CC(O)COc2ccc(OC)cc2C(C)(C)C)C1 (stereo not shown) | -61.4
40 | COc1ccc(CCNC(=O)C2CCN(S(=O)(=O)c3ccc(C)cc3)CC2)cc1 | 0.741
41 | Cc1ccc(CNC(=O)Cn2c([N+](=O)[O-])cnc2C)cc1 | 11.3
42 | CCOC(=O)N1CCN(CCC(=O)Nc2ccc(OC(F)(F)F)cc2)CC1 | -63.3
43 | CC(=O)N1CCN(CC(=O)Nc2ccccc2Sc2ccccc2)CC1 | -59.5
44 | Cc1ccc(NC(=O)C2CCCN(C(=O)c3ccc(Cl)cc3)C2)cc1C (stereo not shown) | -19.6

Row | SMILES | hERG current change (%, negative = inhibition) at 10uM [%]
45 | O=[N+]([O-])c1ccc(-c2nc(=S)c3c(o2)CCCC3)cc1 | -6.53
46 | CC1CCCN(C(=O)CSc2nnc3n(C4CCCC4)c(=O)c4ccccc4n23)C1 (stereo not shown) | -62.7
47 | O=C(Nc1cc(=O)[nH]c2nc(-c3ccccc3)nn12)c1ccccc1Cl | 15.3
48 | O=C(CSc1nnc(-c2ccco2)n1Cc1ccccc1)OC1CCCCC1 | -92.1
49 | [N-]=C=C1C(=S)NC(=O)[C@H]([n+]2ccccc2)[C@H]1c1ccc(Cl)cc1 | 15.9
50 | COC(=O)C1=C(C)NC(C)=C(C(=O)OC)C1c1ccccn1 | 5.81
51 | Cc1cccn2c(=O)c3cc(C(N)=S)c(=N)n(CCCN4CCOCC4)c3nc12 | -87.6
52 | CCN(Cc1ccccc1)S(=O)(=O)c1ccc(C(=O)N(CCCN(C)C)c2nc3c(F)cccc3s2)cc1.Cl | -66.3
53 | O=C(Nc1ccc(Cl)cc1)N1CCN(C(=O)C2CCCO2)CC1 (stereo not shown) | 14.9
54 | Cc1cc(C)n2nc(C(=O)OCC(=O)Nc3ccc4c(c3)OC(F)(F)O4)nc2n1 | -63.8
55 | Cn1c(N)c(C(=O)COC(=O)CCC2CCCC2)c(=O)n(C)c1=O | -43.3
56 | COC(=O)c1ccccc1NC(=O)NC1CCCCC1 | 5.86
57 | COc1ccccc1CNC(=O)C1CCC(=O)N(CCCc2ccccc2)C1 (stereo not shown) | -9.31
58 | COc1nc(NCCO)nc(Nc2ccc([N+](=O)[O-])cc2)n1 | -40.2
59 | CCn1c(=O)c2c(nc3n2CCCN3Cc2ccccc2)n(C)c1=O | -18.2
60 | CN(C)c1ccc(/C=C(\NC(=O)c2ccccc2)C(=O)NCc2ccncc2)cc1 | -12.8
61 | Cc1ccccc1NC(=O)CN1C(=O)NC(C)(c2ccc3c(c2)OCO3)C1=O (stereo not shown) | 9.53
62 | O=C(Cn1cc2c(n1)CCCCC2)NC1CCCCCC1 | 0.992
63 | CCOC(=O)C1CCN(C(=O)c2cc3c(=O)n4ccccc4nc3s2)CC1 | -6.6
64 | COCCNC(=O)C1CCC(CNS(=O)(=O)c2c(C)cc(C)cc2C)CC1 (stereo not shown) | 7.72
65 | Cn1cc(/C=C(\NC(=O)c2ccccc2Cl)C(=O)NCCN2CCOCC2)c2ccccc21 | -30
66 | CCOc1ccc(Cn2c(C)nc([N+](=O)[O-])c2SCC(O)CCl)cc1[N+](=O)[O-] (stereo not shown) | -68.2

Row | SMILES | hERG current change (%, negative = inhibition) at 10uM [%]
67 | Cc1cc(C)n(CCNC(=O)CC2C(=O)NCCN2Cc2ccccc2C(F)(F)F)n1 (stereo not shown) | 8.81
68 | COc1cc(O)c(C(CCN2CCOCC2)c2cc(OC)c(OC)c(OC)c2)c(OC)c1 (stereo not shown) | 8.02
69 | COc1ccc(Oc2nnnn2-c2ccccc2)cc1 | -16.6
70 | CC(CN1CCCCC1)c1ccccc1.O=C(O)C(=O)O (stereo not shown) | 13.1
71 | Cc1csc(Nc2ccccc2C(F)(F)F)n1 | 6.46
72 | COC(=O)c1ccc(C2c3[nH]c4ccccc4c3C[C@H]3C(=O)N(C4CCN(Cc5ccccc5)CC4)CC(=O)N23)cc1 (stereo partly shown) | -10
73 | COc1ccsc1C(=O)N1CCN(Cc2ccc3c(c2)OCO3)CC1 | -16.5
74 | CC(NC(=O)Nc1ccc([N+](=O)[O-])cc1)C(c1cccs1)N1CCCC1 (stereo not shown) | -60.1
75 | CC(C)(C)c1ccc(OCCC(=O)OCC(=O)Nc2cccnc2Cl)cc1 | -2.33
76 | COc1ccc(Br)cc1CN1CCCC(C(=O)N2CCCCCC2)C1.O=C(O)C(=O)O (stereo not shown) | -62.4
77 | COC(=O)C(CSCc1ccccc1)NC(=O)CSc1nc(C)cc(=O)[nH]1 (stereo not shown) | 18.4
78 | CCCn1c(=O)[nH]c(=O)c2c1nc(-c1ccc(C(F)(F)F)cc1)n2CCOC | -4.45
79 | OC(COc1ccccc1)Cn1cc(Br)cn1 (stereo not shown) | 0.0411
80 | O=C(/C=C/c1ccc([N+](=O)[O-])s1)N1CCCCC1 | -38.7
81 | CCN1CCCC1CNC(=O)c1cc2c(-c3ccc(Cl)cc3)nn(C)c2s1 (stereo not shown) | -62.4
82 | CC(=O)/C=C(\C)Nc1ccccc1O | 21.3
83 | CN(C)c1nc(N2CCN(c3ccccc3)CC2)c(C#N)c(=O)o1 | -16.9
84 | Cc1ccc(N(C)S(=O)(=O)c2ccc3[nH]cc(C(=O)NCCCN4CCOCC4)c(=O)c3c2)cc1C | -16.5
85 | O=C(c1ccccc1)c1ccc(OCC(O)CN2CCN(Cc3ccccc3)CC2)cc1 (stereo not shown) | -73.4
